Records with an inconclusive call do not appear. Active and inactive are the calls of the source. Calls come from the whole dose curve; as a rule, active = well fitted cell-killing curve with a large enough effect in the repeat runs; inconclusive = weak or mixed curves, or effect the other way; inactive = no such curve, though single readings can be large or run the other way.
Assay: qHTS assay to identify small molecule antagonists of the peroxisome proliferator-activated receptor gamma (PPARg) signaling pathway - cell viability counter screen (AID 743194); note: nearly all actives have a fitted effect of over 55% in size
Conditions: PPARg-bla HEK293H viability, CellTiter-Glo luminescence, 17 h, co-treated with 50 nM rosiglitazone; series mostly up to 62.6 µM
From the text: U.S. Tox21 Program National Center for Advancing Translational Sciences [NCATS] NIH Chemical Genomics Center [NCGC] U.S. Environmental Protection Agency [EPA] National Institutes of Environmental Health Sciences [NIEHS] National Toxicology Program [NTP] U.S. Food and Drug Administration [FDA] Tox21 Assay Overview: The peroxisome proliferator-activated receptors (PPARs) are lipid-activated transcription factors of the nuclear receptor superfamily with three distinct subtypes namely PPAR alpha, PPAR delta (also called PPAR beta) and PPAR gamma (PPARg). All these subtypes heterodimerize with Retinoid X receptor (RXR) and these heterodimers regulate transcription of various genes. PPAR-gamma receptor (glitazone receptor) is involved in the regulation of glucose and lipid metabolism. To identify the compounds that activate PPAR-gamma signaling, GeneBLAzer PPAR gamma UAS-bla HEK293H cell line (Invitrogen, Carlsbad, CA, USA) containing a beta-lactamase reporter gene under the control of an Upstream Activator Sequence (UAS) was used to screen the Tox21 compound library. The cytotoxicity of the Tox21 compound library against the PPARg-bla cell line was tested in parallel by measuring the cell viability using CellTiter-Glo assay in the same wells.
Tox21 Assay Protocol Summary: PPARg-bla cells were dispensed at 3000 cells/5uL/well in 1536-well black wall/clear bottom plates using a Multidrop Combi (Thermo Fisher Scientific, Waltham, MA) dispenser. After the assay plates were incubated at 37 C and 5% CO2 for 5 h, 23 nL of compounds dissolved in DMSO, positive controls or DMSO only was transferred to the assay plate by a Pintool station (Kalypsys, San Diego, CA), followed by addition of 1ul Rosiglitazone (50 nM, final concentration in the wells). The assay plates were incubated at 37 C for 17 h, and then 1 uL of LiveBLAzerTM B/G FRET substrate was added using a Bioraptr Flying Reagent Dispenser (FRD) workstation (Beckman Coulter, Indianapolis, IN, USA). The assay plates were incubated at room temperature for 1 h and fluorescence intensity was measured by an Envision plate reader (PerkinElmer, Shelton, CT). For cell viability readout that measures cytotoxicity, 4 ul/well of CellTiter-Glo reagent was added into the assay plates using a Flying Reagent Dispenser. After 30 min incubation at room temperature, the luminescence intensity in the plates was measured using a ViewLux plate reader (PerkinElmer).

Row | SMILES | outcome
1 | NCCS | inactive
2 | CN(C)CCOCCO | inactive
3 | CCOCCOC(=O)/C=C/c1ccc(OC)cc1 | inactive
4 | O=C(CCN1CCN(CCO)CC1)N1c2ccccc2Sc2ccc(C(F)(F)F)cc21 | inactive
5 | CC(C(=O)O)c1ccc2c(c1)CC(=O)c1ccccc1S2 (stereo not given) | inactive
6 | CC(C)(C)c1n[nH]c(=S)n(N)c1=O | inactive
7 | CC(=O)CCCCn1c(=O)c2c(ncn2C)n(C)c1=O | inactive
8 | CC(=O)/C=C/C1C(C)=CCC(C)C1(C)C (stereo not given) | inactive
9 | Cc1ccc2ccc(Cl)cc2n1 | inactive
10 | On1nnc2ccccc21 | inactive
11 | CCCCCCCCOS(=O)(=O)O | inactive
12 | OCCN(CCO)c1cccc(Cl)c1 | inactive
13 | CCCCOCCOC(=O)COc1nc(Cl)c(Cl)cc1Cl | inactive
14 | Brc1ccc(-c2ccccc2)cc1 | inactive
15 | O=C(OCC1(COC(=O)c2cccnc2)CCCC(COC(=O)c2cccnc2)(COC(=O)c2cccnc2)C1O)c1cccnc1 | inactive
16 | CCOC(=O)CC(=O)c1ccccc1 | inactive
17 | CCN(C)C(=O)Oc1cccc([C@H](C)N(C)C)c1 | inactive
18 | CCn1ccc(NS(=O)(=O)c2ccc(N)cc2)nc1=O | inactive
19 | COCCOC(=O)C1=C(C)NC(C)=C(C(=O)OC(C)C)C1c1cccc([N+](=O)[O-])c1 (stereo not given) | inactive
20 | O=S(=O)(O)c1cc(O)c2ccc(Nc3ccccc3)cc2c1 | inactive

Row | SMILES | outcome
21 | NS(=O)(=O)c1ccc(NC(=O)CCC(=O)O)cc1 | inactive
22 | Nc1ccc(S(=O)(=O)Nc2ccc(Cl)nn2)cc1 | inactive
23 | CCC(C)(CCC(C)C)C(=O)O (stereo not given) | inactive
24 | CC(C)C(=O)OCc1cccc(OC(=O)[C@@H]2N3C(=O)[C@@H](NC(=O)Cc4ccccc4)[C@H]3SC2(C)C)c1 | inactive
25 | C=Cc1ccccn1 | inactive
26 | CC(C)N(c1ccccc1)C(C)C | inactive
27 | Nc1ccc([N+](=O)[O-])c(N)c1 | inactive
28 | CCCCC(CC)COCCO (stereo not given) | inactive
29 | COCCc1ccc(OCC2CO2)cc1 (stereo not given) | inactive
30 | C[C@H](N)[C@H](O)c1cccc(O)c1 | inactive
31 | CCCCCOC(=O)CCC | inactive
32 | CC(=O)OC(C)OC(=O)C(C)c1ccc(-c2ccccc2)c(F)c1 (stereo not given) | inactive
33 | CO[C@@H]1[C@@H](OC(N)=O)[C@@H](O)[C@H](Oc2ccc3c(O)c(NC(=O)c4ccc(O)c(CC=C(C)C)c4)c(=O)oc3c2C)OC1(C)C | inactive
34 | OCCCCC(O)CO (stereo not given) | inactive
35 | O=S(=O)(O)c1ccc2cc(O)c(S(=O)(=O)O)cc2c1 | inactive
36 | CC(=O)NCCCCCC(=O)O | inactive
37 | CCCC/C=C/C=C\C=O | inactive
38 | CC(=O)Nc1ccc(S(=O)(=O)Cl)cc1 | inactive
39 | CC(C)(C)c1nnc(NS(=O)(=O)c2ccc(N)cc2)s1 | inactive
40 | CCC(C)NC(N)=O (stereo not given) | inactive
